Compound activity (PubChem)
Sampled rows, rich in hits. Any-hit rate of the full collection: about 10%.
NIH3T3 tox: cytotoxic compounds in NIH 3T3 cells; AID 1345082; Potency, µM (highest dose often 96.7 µM), usual class: inhibitors; NIH 3T3 viability, CellTiter-Glo ATP luminescence, 48-72 h; 4.3% of 94,000 active; also: nearly all actives have a fitted effect of over 55% in size
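Mouse fibroblast NIH 3T3 cells, 400 per well, received compound via pintool and were incubated for 48 or 72 hr prior to CellTiter-Glo ATP luminescence measurement.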
GPT2 inhibitor: blocks human glutamate pyruvate transaminase 2 | Q8TD30 | Recombinant GPT2, coupled pyruvate oxidase/HRP Amplex Red fluorescence | Potency, µM (top dose mostly 57.7 µM), most hits filed as inhibitors | 0.25% of 100,000 active | AID 1671188; also: nearly all actives have a fitted effect of over 60% in size
Target sequence (Q8TD30 whole entry, looked up): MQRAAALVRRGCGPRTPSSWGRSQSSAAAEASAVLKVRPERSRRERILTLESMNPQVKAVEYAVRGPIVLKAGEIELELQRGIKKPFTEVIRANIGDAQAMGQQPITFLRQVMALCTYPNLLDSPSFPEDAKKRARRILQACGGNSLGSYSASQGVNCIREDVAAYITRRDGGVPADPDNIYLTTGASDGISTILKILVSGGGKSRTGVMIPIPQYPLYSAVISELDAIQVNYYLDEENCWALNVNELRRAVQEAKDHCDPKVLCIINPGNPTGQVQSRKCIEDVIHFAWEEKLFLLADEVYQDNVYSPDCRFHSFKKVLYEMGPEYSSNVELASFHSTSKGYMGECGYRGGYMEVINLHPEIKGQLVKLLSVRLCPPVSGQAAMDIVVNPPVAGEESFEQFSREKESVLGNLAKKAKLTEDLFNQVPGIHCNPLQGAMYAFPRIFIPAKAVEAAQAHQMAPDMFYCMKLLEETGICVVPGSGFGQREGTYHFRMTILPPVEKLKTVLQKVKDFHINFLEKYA
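Recombinant GPT2 (10ng/uL) with 250uM a-KG and 2mM L-alanine, 30 min at room temperature, in HEPES pH 7.5 buffer. Pyruvate detected by pyruvate oxidase/HRP/Amplex Red fluorescence after 30 min in the dark; AOA (50uM) as positive control.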
HEK293 tox: cytotoxic compounds in HEK 293 cells | HEK 293 viability, ATP luminescence (CellTiter-Glo), 48-72 h | Potency, µM (series often up to 115 µM), most hits filed as inhibitors | 6.6% of 94,000 active; also: nearly all actives have a fitted effect of over 60% in size
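Cells seeded first (HEK 293, 250 cells/well), then compound added by pintool. Incubation ran 48 or 72 hr at 37 degree Celsius. CellTiter-Glo was added and luminescence imaged after 10 min at room temperature.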
FLuc inh: Photinus pyralis luciferase inhibition; P08659; purified P. pyralis luciferase, luminescence, biochemical; Potency, µM (titrated, usually from 115 µM), hits mostly inhibitors; 2.5% of 76,000 active; AID 1347043; also: nearly all actives have a fitted effect of over 65% in size
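Inhibitors were tested against purified firefly luciferase in a biochemical, low-substrate format (both substrates at 10uM) and luminescence measured with a CCD imager.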
NPR1 antag: human Npr1 receptor antagonism | P16066 | HEK293 hNpr1 GloSensor cGMP, ANP-stimulated luminescence | Potency, µM (series often up to 46.3 µM), most hits filed as inhibitors | 1.6% of 76,000 active; calls by dose curve; also: nearly all actives have a fitted effect of over 60% in size
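Compound pre-incubated 30 min at room temperature on GloSensor-loaded HEK293 cells stably carrying hNpr1 and the pGS-40F cGMP biosensor. Stimulation uses hNppA at 0.1 nM final; luminescence is taken at baseline and 20 min post-agonist.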
A number is an active result; 0 = inactive; ? = inconclusive; - = no result given; ! = not active in a repeat; [ ] = another dose, or the depositor's remark. Unless noted, calls follow the shape of the dose curve; as a rule, active = well fitted curve in the direction sought with a large enough effect; inconclusive = small, poorly fitted or top-dose-only effect, or another doubt; inactive = no such curve, though single readings can be large; an effect the other way counts as inactive or inconclusive.

SMILES | NIH3T3 tox | GPT2 inhibitor | HEK293 tox | FLuc inh | NPR1 antag
Cc1ccc(C(=O)N2CCC3(C2)C(=O)N(CCc2ccccc2)c2ccccc23)cc1 (stereo not given) | 40µM! | ? | 32µM! | 0 | 0
O=C1[C@@H]2C[C@@H](CN2Cc2nccs2)Oc2ccccc2N1Cc1ccc(OC(F)(F)F)cc1 | ? | 0 | ? | 0 | 0
Cc1cccc2c(C3CCN(S(=O)(=O)c4cc(F)c(F)cc4Cl)CC3)c[nH]c12 | 32µM | 0 | ? | 0 | 0
CC(C)CCNC(=O)c1cc(-c2ccncc2)cn1C | ? | 0 | ? | 0 | 0
Cc1cnc(CCNS(=O)(=O)c2cccc(F)c2)n1Cc1ccc(F)cc1 | ? | 0 | 40µM | - | -
COc1ccc(-n2nc(C)c([C@@H]3C=C[C@@H](NCc4cccc(Cl)c4)C3)c2C)cc1 | 25µM | 0 | 28µM | 40µM | ?
COc1ccccc1Nc1ccnc(N2CCN(C(=O)C3CC3)CC2)n1 | ? | 0 | ? | - | -
COc1ccc(C(=O)N2CCCC3(C2)NC(=O)N(Cc2ccc(Cl)cc2)C3=O)cc1 (stereo not given) | 0 | 0 | 50µM | 0 | 0
O=c1c2nc(-c3ccccc3)ccc2ncn1-c1ccccc1 | ? | 0 | ? | 0 | 0
C=CCOCC(O)CN1CCC(=O)N(Cc2ccccc2)Cc2cc(F)ccc21 (stereo not given) | 0 | - | ? | - | -
Cc1nc(CN2Cc3nc(Nc4ccc(C(F)(F)F)cc4)ccc3OCC2=O)cs1 | ? | 0 | ? | 0 | ?
CC(=O)N1CCCC(N2C(=O)c3c(c(C)nn3-c3ccccc3)C2C)C1 (stereo not given) | 0 | - | 0 | - | -
COc1ccc(CCNC(=O)C2CCCN(Cc3cccc(-c4ccc(F)cc4F)c3)C2)cc1 (stereo not given) | ? | 0 | 10µM | - | -
CC(C)C[C@@H]1N[C@H](C(=O)NC2CCCC2)Cc2cn(CC3CC3)c3cccc1c23 | 35.5µM | 0 | 44.7µM | 0 | 0
O=C(NC1CCCCC1)c1nc2sccn2c1-c1cccc(C(F)(F)F)c1 | 0 | 0 | ? | - | -
COc1ccc2c(C)c(C(=O)N(C)Cc3csc(C(C)C)n3)oc2c1 | ? | 0 | 45µM | 0 | 0
O=C1Nc2ccccc2CC12CCN2Cc1ccc(OC(F)(F)F)cc1 (stereo not given) | ? | 0 | 44.7µM | 0 | 0
Cc1c(-c2ccccc2)[nH]c2c(CNC(=O)CN3C(=O)CNC3=O)cc(Cl)cc12 | ? | 0 | ? | 10µM | 0
Fc1cccc(CN2CCO[C@@H](COc3ccccn3)[C@@H]2c2ccccc2)c1 | 35µM | 0 | ? | - | -
CC(C)c1nnsc1Cn1ncc(N(C)CCc2ccccc2)cc1=O | ? | 0 | 89µM | 0 | 0
C=CCNC(=O)c1cnn2cc(C)ccc12 | 0 | 0 | 0 | ? | 0
CC1(C)[C@H]2CC[C@@H](CNC(=O)c3cccc(Cl)c3)[C@@H]1C2 | ? | 0 | 79µM | 0 | 0
Cn1ccc2c(C(=O)NCCc3cnc[nH]3)nc(-c3cccc(C(F)(F)F)c3)cc21 | 35µM | 0 | 40µM | 0 | 0
CCCC(=O)N1Cc2ccccc2CC2(CCCCN2Cc2ccccn2)C1 (stereo not given) | ? | 0 | ? | - | -
COC(=O)CNC(=O)C1CCCN1C(=O)c1cccc(-c2ccccn2)c1 (stereo not given) | 0 | 0 | 0 | - | -
SMILES | NIH3T3 tox | GPT2 inhibitor | HEK293 tox | FLuc inh | NPR1 antag
COc1ncccc1-c1csc(CN2CCCC(C)(NC(C)=O)C2)c1 (stereo not given) | ? | 0 | ? | 0 | 0
CCOc1ccccc1NC(=O)c1cc2n(n1)CC(c1ccc(Cl)cc1)OC2 (stereo not given) | 0 | 0 | 0 | 0 | 0
COc1ccc(CNC(=O)c2cc3n(n2)CC(c2ccc(Cl)cc2)OC3)c(OC)c1 (stereo not given) | ? | 0 | ? | 0 | 0
NCc1ccc(-c2ccc(OC(F)(F)F)cc2)cc1 | 25.1µM | 0 | 25.1µM | - | -
COc1ccc(CNC[C@H]2Cn3cc(-c4ccccc4)nc3CO2)cc1 | ? | 0 | ? | 0 | 0
Cc1noc2c(NC3CCN(C)CC3)cc(-c3ccc(Cl)cc3)nc12 | 10µM | 0 | 35µM | 0 | 0
C[S+](=O)([O-])N1CCCN(c2ccc3nnc(-c4ccccc4)n3n2)CC1 | ? | - | 0 | - | -
CC(C)C[C@@H]1N[C@H](C(=O)NC2CCCC2)Cc2cn(Cc3nccn3C)c3cccc1c23 | 89µM | 0 | 40µM | 0 | 0
